The list is not random: actives were taken first. Their share in the collection is about 3.1%.
EP2 modulator – EP2 receptor (human) modulation. hit rate 0.83% among 260,000. EP2-expressing cells, cAMP HTRF FRET, PGE2 co-stimulation. AID 940. induction, % at 25 µM. P43116;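 active means compounds whose cAMP rise, as percent of the full-agonist control response, exceeds 60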;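 further: rat C6 glioma line stably carrying human EP2 under a CMV promoter; the protocol text gives 20 µM as final concentration; 100% = response of wells given 1 µM PGE2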
PGE2 EP2 inh – blocks the human prostaglandin E2 receptor EP2. P43116. C6 glioma cells expressing human EP2, cAMP TR-FRET; cells stimulated with saturating PGE2. inhibition, % at 25 µM. hit rate 0.52% among 260,000;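 active means percent inhibition above 40 after rounding to a whole number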;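 further: rat C6 glioma host cells with rolipram phosphodiesterase inhibitor present; the protocol text gives 20 µM as final concentration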
S1P3 antag-1 – blocks the human S1P3 receptor. Q99500. CHO S1P3 NFAT-BLA reporter, FRET fluorescence, antagonist mode. inhibition, % at 4.98 µM. hit rate 0.27% among 170,000. AID 485;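 active means inhibition above the plate cutoff, the mean inhibition of test wells on that plate plus 3 SD, cut at about 28% in these data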;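 further: cells challenged with S1P at its EC80 of 0.8 µM; blue over green emission ratio from cleaved BLA substrate after 4 h stimulation; 0% = S1P-stimulated wells and 100% = unstimulated DMSO-only wells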
Cl transport mod – KCC2 (human) Cl- transport modulation; Q9H2X9; KCC2 cells, thallium flux FluoZin-2 fluorescence; B-score of Tl+ flux slope (higher = more flux/activation; lower = inhibition) at 10 µM; hit rate 2.2% among 190,000; AID 1456;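 active means thallium flux slope and its plate-corrected score both differing from the plate sample mean at a set confidence after two filtering rounds, in either direction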;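 further: slope of fluorescence scaled to starting intensity during 10 to 20 s after thallium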
S1P3 antag-2 – human S1P3 receptor antagonism, confirmation; CHO S1P3 NFAT-BLA reporter, FRET, antagonist mode; AID 1429; hit rate 30% among 240; inhibition, % at 4.98 µM; shares compounds with S1P3 antag-1;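 active means inhibition above the hit threshold that was computed for the earlier primary screen, cut at about 30% in these data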;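 further: 0% = S1P-stimulated wells and 100% = unstimulated DMSO-only wells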
Numbers without * were called inactive; . = no result shown.

SMILES	EP2 modulator	PGE2 EP2 inh	S1P3 antag-1	Cl transport mod	S1P3 antag-2
Cc1ccc(S(=O)(=O)NC(C)C(=O)NC2CCCCCC2)cc1 (configuration not stated)	18	17	.	0.0074	.
O=C(O)CCC(=O)N1CCN(c2ncnc3sc4c(c23)CCCC4)CC1	17	8	.	.	.
O=[N+]([O-])c1ccc(C2=NN(c3ccccc3)C(c3ccco3)C2)cc1 (configuration not stated)	8	9	34*	1	46*
Cc1ccc(NC(=O)C(OC(=O)c2ccc(F)cc2)c2ccccc2)cc1Cl (configuration not stated)	23	7	36*	1.2	55*
Cc1ccc(N/C(N)=N/c2nc(CSc3ccc(C)cc3)cc(=O)[nH]2)cc1	38	.	.	-0.42	.
CC(=O)CCC(=O)OCC(=O)Nc1ccc(SC(F)F)cc1	-25	6	43*	-0.024	-10
CC(C)(C)NC(=O)C(c1ccncc1)N(C(=O)c1csnn1)c1ccc(F)cc1 (configuration not stated)	-10	8	.	.	.
C=CCn1c(SCC(=O)Nc2ccc(OCC)cc2)nc2ccccc2c1=O	13	3	.	.	.
O=C(N/N=C\C=C\c1ccco1)C1COc2ccccc2O1 (configuration not stated)	-40	10	28*	0.79	-9
Cc1c(CCOC(=O)c2cc([N+](=O)[O-])cc([N+](=O)[O-])c2)sc[n+]1CC(=O)c1ccc(Br)cc1	-28	20	38*	-0.25	-11
CCC(=O)N1CCc2cc(C(=O)CN3CCC(O)(c4ccc(F)cc4)CC3)ccc21	-35	6	.	.	.
Cc1sc2nc(C3CC3)nc(SCC(=O)Nc3ccccc3F)c2c1C	40	8	.	.	.
COC(=O)C(Cc1ccc(O)cc1)NC(=O)c1ccccc1 (configuration not stated)	-11	5	.	.	.
Cc1ccc(C(=O)NCCOc2cccc(C)c2)cc1	-74	4	3	-0.49	.
CC(C)(C)c1ccc(C(=O)Nc2cccc3c(=O)[nH][nH]c(=O)c23)cc1	-3	11	38*	-3.1	6
Cc1ccc(/C=N/Nc2ccc(C(=O)O)cc2)s1	-1	2	42*	-0.042	-3
CN(Cc1ccccc1)CC(O)COc1ccc(CNCCc2cccnc2)cc1 (configuration not stated)	-2	3	31*	-0.85	-14
CCCOc1ccc(/C=N\NC(=O)CCc2n[nH]c(=O)[nH]c2=O)cc1OC	-14	7	29*	0.62	-12
Cc1cc(Nc2cccc(Cl)c2)nc(NCc2ccccc2)n1	-22	6	32*	-0.054	10
Cc1ccc2cccc(NC(=S)NC(=O)c3ccn(C)n3)c2n1	-3	11	.	.	.
O=C(O)CCCn1cc(NC(=O)c2cccc(F)c2)cn1	12	8	-30	-1.1	.
CN(C)CCCN1C(=O)c2cccc3c([N+](=O)[O-])ccc(c23)C1=O	-66	80*	33*	-0.89	0
CCOc1cc(S(=O)(=O)NCc2ccncc2)ccc1Cl	-17	8	29*	1.2	20
CCOC(=O)CSc1nnc(CNc2cccc(Cl)c2)o1	-46	10	.	.	.
C#CCOc1ccc(CN2C[C@@H]3CCCN3C[C@@H]2Cc2ccccc2)cc1OC	6	4	.	.	.
SMILES	EP2 modulator	PGE2 EP2 inh	S1P3 antag-1	Cl transport mod	S1P3 antag-2
COc1ccc(NC(=S)NNC(=O)C2CC2c2ccc(C)cc2)cc1 (configuration not stated)	-38	12	33*	0.24	-16
COC(=O)c1ccc(N2CCN(C(=O)c3ccccc3)CC2)c(NC(C)=O)c1	13	4	40*	0.014	-11
CC(C)(C)c1nc2scc(-c3ccc(Br)cc3)c2c(=O)o1	20	7	29*	0.052	-7
OC(CN1CCOCC1)c1ccc(F)cc1 (configuration not stated)	14	-1	37*	-0.4	-10
Cc1ccccc1NC(=O)CSc1nc2sc3c(c2c(=O)[nH]1)CCCC3	-47	10	.	.	.
COc1ccc(CN2CCC(O)(c3ccc(C)cc3)CC2)cc1OC(C)C	-22	7	.	.	.
Cc1ccc(S(=O)(=O)c2c(C)nn(-c3ccccc3)c2OC(=O)c2ccc(Br)o2)cc1	10	11	-3	0.68	.
